# p47phox inh: p47phox/p22phox peptide binding inhibitors, primary screen, biochemical, uHTS, NADPH oxidase regulatory subunit | Neutrophil cytosol factor 1 (Homo sapiens), P14598 | fluorescence polarization, 2 h | inhibition, % at 24.7 µM | 220,000 tested, 0.53% active;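 active = inhibition above about 30%, limit read from the data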;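 note: 0% = p47phox with labelled peptide and 100% = labelled peptide alone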
# Target sequence (P14598 whole entry, looked up): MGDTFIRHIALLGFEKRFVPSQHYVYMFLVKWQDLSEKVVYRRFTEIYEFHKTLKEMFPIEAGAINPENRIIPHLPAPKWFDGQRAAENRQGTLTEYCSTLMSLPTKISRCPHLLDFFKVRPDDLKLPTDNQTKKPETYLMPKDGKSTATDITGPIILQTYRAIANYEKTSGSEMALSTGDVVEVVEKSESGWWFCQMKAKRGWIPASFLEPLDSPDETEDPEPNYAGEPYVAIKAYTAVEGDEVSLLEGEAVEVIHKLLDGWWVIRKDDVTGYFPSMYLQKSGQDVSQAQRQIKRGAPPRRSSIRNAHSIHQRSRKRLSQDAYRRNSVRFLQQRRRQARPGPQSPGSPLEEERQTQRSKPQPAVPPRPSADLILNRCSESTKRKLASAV
# Mcl1-Noxa inh: Mcl-1/Noxa binding inhibitors, primary screen, biochemical, TR-FRET, 1536-well; 220,000 tested, 1.5% active; Induced myeloid leukemia cell differentiation protein Mcl-1 (Homo sapiens), Q07820; AID 1022, 2008; inhibition, % at 21.7 µM; TR-FRET Mcl-1/Noxa peptide binding, 2 h;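 active = compounds that cut the protein-peptide binding signal by more than 50% relative to plate controls in a single-dose test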;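 note: His-tagged Mcl-1 with rhodamine Noxa BH3 peptide and terbium anti-His antibody; 0% = Mcl-1 plus Noxa peptide wells and 100% = peptide-only wells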
# 14-3-3 Bad PPI: inhibitors of 14-3-3 zeta/Bad binding, primary screen, biochemical, TR-FRET, bovine 14-3-3 zeta. 14-3-3 protein zeta/delta (Bos taurus), P63103. TR-FRET 14-3-3zeta/Dy647-pBad peptide displacement, 1 h. inhibition, % at 21.7 µM. 220,000 tested, 0.71% active;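 active = inhibition above about 70%, limit read from the data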;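 note: 0% = full 14-3-3 plus peptide FRET controls and 100% = background without 14-3-3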
# Target sequence (P63103 whole entry, looked up): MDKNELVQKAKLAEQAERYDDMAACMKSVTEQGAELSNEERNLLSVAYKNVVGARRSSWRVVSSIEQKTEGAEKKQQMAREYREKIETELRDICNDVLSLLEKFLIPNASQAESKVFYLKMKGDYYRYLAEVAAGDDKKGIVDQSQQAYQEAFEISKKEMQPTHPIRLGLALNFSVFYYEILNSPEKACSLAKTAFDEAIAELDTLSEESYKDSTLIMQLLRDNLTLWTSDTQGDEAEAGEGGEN
# Mcl1-Bid inh: Mcl-1/Bid binding inhibitors, primary screen, biochemical, TR-FRET, 1536-well; Induced myeloid leukemia cell differentiation protein Mcl-1 (Homo sapiens), Q07820; TR-FRET Mcl-1/Bid-Dy647 peptide binding; inhibition, % at 21.7 µM; 220,000 tested, 0.97% active;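 active = compounds that cut the binding signal by more than half at the single screening dose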;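 note: His-tagged Mcl-1 with europium anti-His antibody binding Bid BH3 peptide; 0% = Mcl-1 plus peptide wells and 100% = peptide-only wells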
# Mcl-1 Bim block: inhibitors of Bim peptide binding to Mcl-1, primary screen, biochemical, bead-based flow cytometry, multiplex; Induced myeloid leukemia cell differentiation protein Mcl-1 (Homo sapiens), Q07820; Bim peptide-Mcl-1 binding; inhibition, % at 10 µM; 190,000 tested, 0.1% active; in the data active = inhibition above about 40%;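 note: 0% = no compound tracer wells and 100% = peptide blocker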
# An asterisk follows results filed as active; . = not tested or not shown; [ ] = another dose, or the depositor's remark. In the library only some 3.1% were active in any assay of this set; here they are far more common.
SMILES,p47phox inh,Mcl1-Noxa inh,14-3-3 Bad PPI,Mcl1-Bid inh,Mcl-1 Bim block
Cc1cc(Nc2ccccc2C(=O)O)n(-c2ccc([N+](=O)[O-])cc2)n1,-10.9,18.2,-3.8,-9.9,.
CCCCNC(=O)Cc1cc(=O)[nH]c(=O)[nH]1,-10.8,13.1,-2.7,0.2,0.0
CCCN(Cc1cc(=O)[nH]c2ccccc12)C(=O)CC,0.1,-1.0,76.0*,2.6,.
N#C/C(=C\c1ccc(N2CCCC2)c([N+](=O)[O-])c1)c1nc2ccccc2[nH]1,7.5,35.9,19.2,68.2*,-2.0
Cc1cc(C)cc(NC(=S)NCCN(C2CCCCC2)C2CCCC2)c1,-5.6,9.0,-7.0,-37.6,0.0
Nc1ccc2c(c1)-c1ccccc1S(=O)(=O)N2,23.5,52.5*,-3.9,-60.8,2.0
CCn1c(SCC(=O)N/N=C/C=C/c2ccco2)nnc1-c1ccccc1,-0.5,6.0,3.3,-37.2,1.0
O=C(Nc1cccc(-c2nc3ncccc3o2)c1)c1sc2ccccc2c1Cl,66.7*,37.7,56.9,17.5,2.0
O=C1OC(c2cccs2)=N/C1=C/c1ccc(-c2cccc(C(=O)O)c2)o1,-29.1,95.8*,76.0*,79.4*,4.0
Cc1ccc(N(Cc2cc3cc(C)ccc3[nH]c2=O)C(=O)c2cccs2)cc1,-2.1,-7.6,-0.2,60.9*,-4.0
COC(=O)/C=C1\OC(c2ccccc2)=CC1=O,-3.2,66.0*,-5.6,0.8,-15.0
CN1CCN(c2cc3c(c4c2[nH]c2ccccc24)C(=O)CC(C)(C)C3)CC1,-20.2,54.3*,4.0,-13.2,1.0
c1coc(Cn2nnnc2CN2CCN(C3CCCC3)CC2)c1,-3.6,32.3,79.1*,19.1,-3.0
COc1ccc(C2CC(c3cccs3)=NN2S(C)(=O)=O)cc1OC (stereo not drawn),-160.5,-10.2,-7.8,-25.0,-1.0
NNC(=O)c1cnn(-c2ccccc2)c1-n1cccc1,-9.8,22.5,-0.7,-45.8,-5.0
CCn1c(=N)c(S(=O)(=O)c2ccc(C)cc2)cc2c(=O)n3ccccc3nc21,19.8,-2.5,-0.6,-5.6,5.0
CN(C)c1ccnc2c[cH-]cc12.[Fe].c1ccc(-[c-]2[c-](-c3ccccc3)[c-](-c3ccccc3)[c-](-c3ccccc3)[c-]2-c2ccccc2)cc1 (stereo not drawn),89.7*,30.1,50.5,-14.2,.
CC(C)Cn1c(N)c(C(=O)COC(=O)c2ccccc2F)c(=O)n(C)c1=O,10.2,-19.4,6.1,0.9,-3.0
O=C(Nn1cnnc1)c1ccccc1CCc1ccccc1,-1.0,18.8,3.0,97.1*,-5.0
CN(C)c1ccnc(Nc2ccccc2)c1C#N,1.1,0.6,-16.6,-29.9,1.0
O=C1OC(c2ccccc2)=N/C1=C\N1CCCCC1,-5.5,15.4,-3.1,-29.4,-3.0
COc1ccccc1Nc1nc(-c2sc(NC(=O)c3ccc([N+](=O)[O-])cc3)nc2C)cs1,-6.3,86.1*,49.7,25.2,3.0
CCn1c(SCc2nc3sc(C(=O)O)c(C)c3c(=O)[nH]2)nc2ccccc21,-41.2,77.1*,54.1,11.2,2.0
COc1cccc(N=c2oc3ccccc3cc2-c2nc3ccccc3[nH]2)c1,2.1,14.4,54.7,56.4*,-2.0
CC(=O)Nc1ccc(S(=O)(=O)NCC(CCC(=O)O)C(F)(F)F)cc1 (stereo not drawn),5.9,60.0*,0.0,-2.9,1.0
SMILES,p47phox inh,Mcl1-Noxa inh,14-3-3 Bad PPI,Mcl1-Bid inh,Mcl-1 Bim block
CCOC(=O)CSc1nnc(-c2cccc(Cl)c2)n1CC,-7.0,-9.2,-2.5,-26.7,45.0*
CNc1ccc(Br)cc(C(=O)/C=C/c2ccc3c(c2)OCO3)c1=O,-1.6,67.7*,68.3,-21.9,8.0
COc1cc(/C=C2\SC(c3ccc(C)cc3)=NC2=O)cc(OC)c1OC,-73.5,.,0.2,-2.7,-6.0
COCCN1CCn2c(nc3cc(NC(=O)Cn4nc(C)c5ccccc5c4=O)ccc32)C1,7.4,66.4*,26.1,-12.0,.
O=C(CSc1nnc(SCc2ccccc2)s1)N/N=C/C=C/c1ccco1,-12.4,106.4*,-6.8,44.6,-5.0
COc1cc(/C=C2\SC(=S)N(C(Cc3ccccc3)C(=O)O)C2=O)ccc1O (stereo not drawn),-206.4,18.7,9.6,55.5*,.
CC(=O)n1cc(-c2ccncc2)c2ccccc21,-1.8,11.2,36.0,11.0,0.0
C/C(=N/NC(=O)c1ccc2nc[nH]c2c1)c1cccs1,-9.2,-7.3,13.0,-4.3,-5.0
NC(=O)N=Nc1c2[nH]c3ccccc3nc-2c2ccccc12,-3.4,19.7,-6.0,-13.8,.
Cc1cc2cc3c(=O)[nH]c(=O)[nH]c3nc2cc1C,150.7*,3.3,-13.7,-0.1,.
Cc1n(N)c2ccccc2[n+]1CC(=O)c1ccccc1,-13.2,5.0,-17.2,-15.2,2.0
CCn1cc(Br)c(C(=O)N2CCN(c3ccccc3)CC2)n1,-1.5,16.2,71.9*,0.3,3.0
Cc1ccc2nc(SC(C)C(=O)NC3CCCc4ccccc43)[nH]c2c1 (stereo not drawn),-2.0,10.6,-5.2,84.0*,-4.0
COCCCNC(=O)/C=C/c1ccc(Cl)cc1Cl,-22.2,-8.8,-11.9,-9.8,-3.0
Cc1cc(C)cc(NC(=O)CSc2nc(CSc3ccc(Cl)cc3)cc(=O)[nH]2)c1,4.1,0.0,-1.6,-5.1,.
O=[N+]([O-])c1ccccc1/C=C/C=N/n1c(-c2ccccc2)n[nH]c1=S,6.7,73.4*,7.0,-32.9,-3.0
CCC(=S)/C=C1\Sc2ccc3ccccc3c2N1CCCS(=O)(=O)O,-24.5,29.7,.,-82.9,0.0
CCCCNC(=S)N1CCN(C)CC1,-2.6,21.3,40.0,-6.6,-1.0
COc1ccc(NC(=O)CC2(CC(=O)O)CCCC2)cn1,-1.5,1.2,-1.1,-27.3,-2.0
CN(C)c1ccc(C(CNS(=O)(=O)c2ccc(F)c(F)c2)c2c[nH]c3ccccc23)cc1 (stereo not drawn),-32.4,21.3,-12.8,-56.1,-5.0
O=[N+]([O-])c1ccc2nc(-c3ccncc3)[nH]c2c1,-17.6,19.5,3.3,-2.3,.
Cc1cccc2c(=O)c(Br)c(C)n(Cc3ccccc3)c12,-6.5,9.1,-5.4,-27.2,0.0
